Screens (PubChem BioAssay)
Sampled rows, rich in hits. Any-hit rate of the full collection: about 0.7%.
PINK1 modulator – PINK1 expression modulation; PINK1 immunofluorescence, high-content cytometry, 24 h; Potency, µM (top dose mostly 76.6 µM), for the others: at the highest dose activation (PINK1 increase), hits mostly activators; 410,000 tested, 0.2% active; active = well fitted activation curve with a large enough effect; inconclusive = small, poorly fitted or top-dose-only effect; cell line not stated here; note: % of control where 0% means no effect; nearly all actives have a fitted effect of over 65% in size
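Measures PINK1 amount and localization on or inside mitochondria by immunofluorescence. Stable cells get compounds at 5 concentrations for 24 hours before fixation and staining; CCCP controls included.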
Vif-A3G inh – blocks the Vif interaction with human APOBEC3G | HeLa A3G-eYFP + Vif (tagged APOBEC3G with the HIV-1 protein that degrades it), YFP fluorescence, overnight | 410,000 tested, 0.076% active | AID 602310 | Potency, µM (doses to about 46.1 µM), without a hit: at the highest dose activity, negative = active, usual class: inhibitors; note: % is set by controls: 0 for no effect and ±100 for the full control effect; nearly all actives have a fitted effect of over 60% in size
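HeLa cells stably expressing Vif and C-terminally eYFP-tagged A3G, seeded overnight at 37 deg C, then exposed to compound by pintool overnight at 37 deg C. Rise in yellow fluorescence (Ex 488/Em 500-530, Acumen) marks blocked Vif-driven A3G degradation.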
Vif-APOBEC3F blk – Vif-A3F binding inhibition. HeLa A3F-eYFP + Vif (tagged APOBEC3F with the HIV-1 protein that degrades it), YFP fluorescence increase. Potency, µM (series often up to 46.1 µM), for inactives: at the top dose activity, negative = active. 390,000 tested, 0.2% active. AID 602313; note: % of control where 0% means no effect; nearly all actives have a fitted effect of over 65% in size
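HeLa cells stably expressing A3F-eYFP plus Vif, plated and incubated overnight at 37 deg C, then exposed to compounds overnight at 37 deg C. Blocked degradation read as raised yellow fluorescence (Ex 488/Em 500-530).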
Epigenetic reg – epigenetic control regulation, reporter derepression; AID 1865; murine LDR cells, GFP reporter derepression, 30 h; 280,000 tested, 0.2% active; Potency, µM (series often up to 53.9 µM), for inactives: at the highest dose GFP activation, usual class: activators; note: % of control where 0% means no effect; nearly all actives have a fitted effect of over 60% in size
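GFP-positive cell count by laser-scanning cytometry (objects 20–120 um) after 30 h, 37 C compound exposure of murine LDR cells; reporter is CMV-GFP integrated at a silenced locus, inducible by HDAC or DNMT inhibitors.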
GLS inh – glutaminase GLS (human) inhibition; GLS enzymatic activity, qHTS titration; O94925; Potency, µM (titrated, usually from 45.5 µM), inactives show at the highest dose activity change, negative = inhibition, actives largely listed as inhibitors; AID 624170; 410,000 tested, 0.21% active; note: % is set by controls: 0 for no effect and ±100 for the full control effect
Target sequence (O94925 whole entry, looked up): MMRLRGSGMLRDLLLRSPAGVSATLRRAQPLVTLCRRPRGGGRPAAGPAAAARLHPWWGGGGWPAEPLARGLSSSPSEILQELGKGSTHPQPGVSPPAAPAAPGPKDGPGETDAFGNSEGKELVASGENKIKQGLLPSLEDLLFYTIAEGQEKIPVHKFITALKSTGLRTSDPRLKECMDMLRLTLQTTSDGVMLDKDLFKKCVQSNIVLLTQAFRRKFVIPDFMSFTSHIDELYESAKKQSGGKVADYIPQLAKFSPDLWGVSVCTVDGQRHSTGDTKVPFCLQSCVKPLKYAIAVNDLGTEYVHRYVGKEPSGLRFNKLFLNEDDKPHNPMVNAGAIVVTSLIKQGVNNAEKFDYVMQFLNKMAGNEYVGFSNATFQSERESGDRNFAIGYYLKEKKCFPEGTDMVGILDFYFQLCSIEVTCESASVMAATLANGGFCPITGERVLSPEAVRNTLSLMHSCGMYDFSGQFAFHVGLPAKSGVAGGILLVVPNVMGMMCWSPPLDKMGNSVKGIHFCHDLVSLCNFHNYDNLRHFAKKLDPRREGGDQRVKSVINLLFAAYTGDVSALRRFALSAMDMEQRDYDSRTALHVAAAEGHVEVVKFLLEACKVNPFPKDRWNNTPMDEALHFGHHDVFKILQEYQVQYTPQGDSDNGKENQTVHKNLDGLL
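Human kidney-isoform GLS in 45 mM KH2PO4 pH 8.2, 0.02% Tween-20, with compound, started with 1mM L-Glutamine (added stock). Glutamate oxidase/HRP/Amplex red coupled fluorescence read at start and after 30 min at RT.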
* = called active by the depositor; u = inconclusive; x = no result shown. Unless noted, calls come from the whole dose curve; as a rule, active = well fitted curve in the direction sought with a large enough effect; inconclusive = small, poorly fitted or top-dose-only effect, or another doubt; inactive = no such curve, though single readings can be large; an effect the other way counts as inactive or inconclusive. Potency is the fitted concentration of half-maximal effect.

SMILES | PINK1 modulator | Vif-A3G inh | Vif-APOBEC3F blk | Epigenetic reg | GLS inh
Cc1cc2nc(SCCOC(=O)Nc3cccc(Cl)c3)nc(C)c2cc1C | 1.1% | -3.0% | 25.1µM* | 0.0% | 0.0%
COCc1cc(=O)n2[nH]c(N)nc2n1 | 1.5% | 0.2% | -14.2% | -2.6% | 8.91µM*
O=c1[nH]c(/C=C\c2ccc(O)c(O)c2)nc(O)c1[N+](=O)[O-] | 1.0% | 0.9% | 13.0% | x | 7.94µM*
CCN1/C(=C/c2ccc3ccccc3[n+]2CC)C=Cc2ccccc21 | u | u | 12.6µM* | u | 10.6%
O=C(CN1CCN(c2ccccc2O)CC1)NC(=O)NC1CCCC1 | 1.1% | 0.0% | 2.6% | -0.5% | 2.82µM*
CCN1/C(=C/c2cccc[n+]2C)Sc2ccc(OC)cc21 | 25.1µM* | u | 25.1µM* | x | 4.0%
CC(C)CCNC(=O)c1ccc2c(c1)NC(=O)C(CS(=O)(=O)Cc1ccc(F)cc1)N2 (stereo not drawn) | -1.5% | 0.5% | -10.6% | 15.2% | 12.6µM*
CCOc1ccc(S(=O)(=O)Nc2nc3ccccc3nc2-n2ccc(=NC(=O)c3cccs3)cc2)cc1 | -1.0% | 3.0% | -25.2% | 1.0% | 13.3%
Oc1ccc(CNc2ccccc2)c2cccnc12 | u | 0.7% | x | 1.1% | 12.4%
O=C(NCC1CCCO1)c1nn2c(C(F)(F)F)cc(-c3cc(Br)cs3)nc2c1Br (stereo not drawn) | u | -9.0% | 10µM* | x | -3.5%
CCOC(=O)C1CCCN(C(=O)c2cnn(-c3ncc4c(n3)-c3ccccc3CC4)c2C)C1 (stereo not drawn) | -0.2% | x | x | x | x
CC(C)Cc1nc2cc(NS(=O)(=O)N(C)C)cc(C(=O)N3CC4(C)CC3CC(C)(C)C4)c2n1C (stereo not drawn) | 0.3% | x | x | x | x
COc1ccccc1Nc1nc(Cl)c(C=O)s1 | 0.6% | u | u | 4.3% | 6.7%
CCOC(=O)Cn1c(=O)c(-c2cc(Br)ccc2N)nc2ccccc21 | u | -23.1% | 11.2µM* | u | -4.1%
Cc1ccc2nc(/C(C#N)=C/c3ccc(-c4cccc([N+](=O)[O-])c4)o3)[nH]c2c1 | u | -23.2% | 10µM* | -1.6% | -4.7%
OC(c1ccc2c(c1)CN(Cc1c[nH]c3ccccc13)CCO2)c1ccccn1 (stereo not drawn) | -0.1% | x | x | x | x
NCCCNCCCCNC(=O)C(O)NC(=O)CCCCCCN=C(N)N (stereo not drawn) | x | x | x | x | -6.6%
CC(NC(=O)NC1CCCCC1)C(c1cccs1)N1CCN(Cc2ccccc2)CC1 (stereo not drawn) | -0.4% | -4.5% | 3.6% | 0.0% | 2.8%
Cc1cnc(SCc2ccccn2)nc1C1CCCN(C(=O)c2coc3c2C(=O)CCC3)C1 (stereo not drawn) | 0.4% | x | x | x | x
C=C[C@@H]1CN2CCC1C[C@@H]2C(O)c1ccnc2ccc(OC)cc12 (stereo partly drawn) | x | x | x | 0.8% | x
Cc1c(N2C(=O)/C(=C/c3ccc(N(C)C)cc3)N(C)C2=S)c(=O)n(-c2ccccc2)n1C | 1.4% | u | 10µM* | x | 25.5%
CN(c1ccccc1)S(=O)(=O)c1nnc(NC(=O)c2cccs2)s1 | 0.7% | x | x | u | -28.1%
CCOC(=O)C(=Cc1ccc(-c2ccsc2C(=O)OC)o1)C(=O)OCC | -2.9% | -14.8% | -15.1% | 2.0% | -4.3%
CN1CCCC(CNC(=O)c2cnn(-c3ncc4c(n3)-c3ccccc3CC4)c2C2CC2)C1 (stereo not drawn) | 1.5% | x | x | x | x
CCC1CN(CC(=O)NC(C)c2cn(C)nc2C)Cc2cc(OC)ccc2O1 (stereo not drawn) | -0.2% | x | x | x | x
SMILES | PINK1 modulator | Vif-A3G inh | Vif-APOBEC3F blk | Epigenetic reg | GLS inh
CCOc1cc(N(CC)CC)ccc1/C=C(/C#N)c1nc2ccccc2[nH]1 | 7.6% | u | 3.55µM* | 7.94µM* | 4.8%
COc1ccc2[nH]cc(C(=O)CN3CC(C)CC(C)C3)c2c1 (stereo not drawn) | -1.2% | -0.9% | -15.9% | x | -5.3%
COc1ccc(/C=c2\s/c(=C/C(=O)c3ccc(C)cc3)[nH]c2=O)c(OC)c1 | u | u | 25.1µM* | 7.3% | 1.4%
O=S(=O)(Nc1cccc2ccccc12)c1cccs1 | 1.9% | -5.6% | -5.6% | x | 21.9%
COc1cc(O)c(C(C)=O)c(CC(=O)O)c1 | -0.4% | 2.0% | -0.7% | 1.0% | 10µM*
CN1CCc2c(sc3c2C(=O)NC(c2ccc(C(C)(C)C)cc2)N3)C1 (stereo not drawn) | 4.1% | -16.5% | u | 7.6% | 15.8µM*
O=C(CN1Cc2ccccc2OC(c2ccsc2)C1)NCc1ccc2c(c1)OCO2 (stereo not drawn) | -0.6% | x | x | x | x
COc1cccc(/C=C(/C#N)c2nc3ccccc3[nH]2)c1OC(C)C(=O)O (stereo not drawn) | 0.1% | 1.9% | 1.8% | x | 12.6µM*
COc1ccc(CN2CCC3(CCC(CNC(=O)c4ccco4)O3)CC2)c(OC)c1C (stereo not drawn) | 0.0% | x | x | x | x
COc1cccc(CN2C(=O)NC(C)(C3CCN(Cc4cc(F)cc(F)c4)CC3)C2=O)c1OC (stereo not drawn) | -0.1% | x | x | x | x
COc1ccc(NC(=O)c2cc(C)on2)cc1OC | 12.6µM* | 1.2% | -3.2% | 0.0% | -4.8%
Cc1ncc2c(c1CNC(=O)c1cncs1)CCN(C(=O)c1csc(-c3cccs3)n1)C2 | 1.5% | x | x | x | x
CN(C)c1ccc(/C=C(/C#N)C(=O)Nc2nc3c(s2)CCN(Cc2ccccc2)C3)cc1 | u | 5.62µM* | u | x | 4.2%
CNC(=O)c1c(NC(=O)c2nc(SCc3ccc(C)cc3)ncc2Cl)sc2c1CCCC2 | 1.1% | -2.1% | -6.7% | 22.4µM* | 16.0%
CN1CCN(c2ccc(NC(=O)c3ccc([N+](=O)[O-])o3)cc2Cl)CC1 | 8.7% | u | -0.7% | x | -3.3%
COc1cccc(C(=O)N2CCCC(c3nc(SCCN4CCOCC4)ncc3C)C2)c1 (stereo not drawn) | 2.1% | x | x | x | x
CCC(=O)OC1CCC2C3CCc4cc(O)ccc4C3CCC12C (stereo not drawn) | x | x | x | x | -3.5%
Cc1cccc(CNC(=O)c2cnn(-c3nccc(-c4cccs4)n3)c2C2CC2)n1 | -0.5% | x | x | x | x
O=C(N=c1ccn(-c2nc3ccccc3nc2NS(=O)(=O)c2ccccc2)cc1)c1ccccc1Cl | 2.8% | 0.3% | 7.08µM* | x | -0.7%
COc1cccc(CNC(=O)c2c(OC)cc(=O)n3c2CCN(C(=O)c2cc(F)cc(F)c2)CC3)c1 | -0.2% | x | x | x | x
Cc1cc(CNC(=O)c2cnn(-c3nccc(-c4cc(C)sc4C)n3)c2C2CC2)on1 | 0.4% | x | x | x | x
O=C1Nc2ccccc2N(O)N1c1ccc(Cl)cc1 | 1.6% | 3.5% | -6.6% | -4.2% | 13.5%
CC/C=C(\C(=O)N[C@H]1C(=O)N2C(C(=O)OCOC(=O)C(C)(C)C)=C(COC(N)=O)CS[C@H]12)c1csc(N)n1 | x | x | x | x | 13.3%
CC(=O)Nc1ccc(NC(=O)C/C(C)=N/NC(N)=S)cc1 | 0.3% | -1.9% | 7.94µM* | -1.4% | 2.2%
